# Experimental data published in PubChem BioAssay (NCI).
# About 83,000 compounds went through this panel and 20% of them were active in at least one assay; those are over-represented in the sample as a whole.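 For each line, cells grew in 96-well plates with the test compound present at a single concentration for 48 hours.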 Unmarked numbers belong to inactive results. The source made the active and inactive calls. How the source made its calls: active means growth percent below 10; inactive means the rest.
# Legend:
# Assay in all cases: NCI-60 one-dose screen, 48 h (100 = growth as untreated, 0 = no growth, -100 = all killed)
# [1] = tested on: A549/ATCC NSCLC; conditions: 10 µM unless noted
# [2] = tested on: DU-145 prostate; conditions: 10 µM unless noted
# [3] = tested on: K-562 leukemia; conditions: 10 µM unless noted
# [4] = tested on: RXF 393 renal; conditions: 10 µM unless noted
# [5] = tested on: SF-295 CNS; conditions: 10 µM unless noted
# [6] = tested on: UACC-257 melanoma; conditions: 10 µM unless noted
# [7] = tested on: HCT-15 colon; conditions: 10 µM
# [8] = tested on: HT29 colon; conditions: 10 µM unless noted
# [9] = tested on: LOX IMVI melanoma; conditions: 10 µM unless noted
# [10] = tested on: SN12C renal; conditions: 10 µM unless noted
# [11] = tested on: CAKI-1 renal; conditions: 10 µM unless noted
# [12] = tested on: A498 renal; conditions: 10 µM unless noted
# [13] = tested on: HL-60(TB) leukemia; conditions: 10 µM unless noted
# [14] = tested on: MOLT-4 leukemia; conditions: 10 µM
# [15] = tested on: OVCAR-8 ovarian; conditions: 10 µM unless noted
# [16] = tested on: OVCAR-4 ovarian; conditions: 10 µM unless noted
# [17] = tested on: SK-OV-3 ovarian; conditions: 10 µM unless noted
# [18] = tested on: HS 578T breast; conditions: 10 µM unless noted
# [19] = tested on: BT-549 breast; conditions: 10 µM
# [20] = tested on: HCC-2998 colon; conditions: 10 µM unless noted
Structure (SMILES),growth [1],growth [2],growth [3] [%],growth [4],growth [5] [%],growth [6],growth [7] [%],growth [8],growth [9],growth [10],growth [11],growth [12],growth [13] [%],growth [14],growth [15],growth [16],growth [17],growth [18],growth [19],growth [20]
CO[C@@H](c1ccccc1Cl)[C@H](C)OC(N)=O,98.4%,106%,104,113%,95.8,91.7%,96.9,106%,98.1%,106%,92.1%,96.3%,106,107%,103%,112%,102%,99.9%,97.2%,91.5%
CNc1ccc(C(=O)CC(O)CCC(C)C2OC(=O)CC(O)CC(=O)CC(O)CC(O)CC(O)CC(O)CC3(O)CC(O)C(C(=O)OC)C(CC(O[C@@H]4O[C@H](C)[C@@H](O)[C@H](N)[C@@H]4O)/C=C/C=C/C=C/C=C/C=C/C=C/C=C/C2C)O3)cc1 (some centres not stated),-65% (active),-75.3% (active),34.5,-20% (active),20.2,-79.7% (active),41.8,-21.2% (active),-8.67% (active),-81.3% (active),2.61% (active),-54.2% (active),,-13.8% (active),-22.3% (active),-10.5% (active),2.49% (active),6.91% (active),-16.8% (active),-43.9% (active)
ClCCN(CCCl)c1ccc(C=NCCc2c[nH]c3ccccc23)cc1,88.6%,56.2%,82.4,56.1%,35.6,99.9%,90.3,85.1%,74.7%,62.7%,23.5%,1.98% (active),91,63.1%,74.8%,92.9%,81%,89.8%,81.9%,91.8%
Nc1c(Br)cc2c3c(cccc13)-c1ccccc1-2,77.2%,70%,38.3,80.2%,74.5,88.4%,49.3,103%,53.7%,,57.4%,70.5%,82.7,53.8%,70.9%,62.1%,87.7%,50%,91.8%,80.7%
Oc1ccc2c3c1O[C@H]1c4[nH]c5ccccc5c4C[C@@]4(O)C(C2)N(CC2CC2)CC[C@]314,90%,96.6%,77.7,,98.3,97.4%,99.7,83.9%,87.3%,103%,92.3%,100%,98.6,74.4%,93.2%,96.5%,103%,92.1%,97.4%,90%
CC(C)N=C(NC(C)C)N1CC1,101%,122%,124,122%,102,105%,110,111%,116%,111%,99.3%,116%,104,105%,108%,104%,115%,107%,114%,103%
O=CC(Br)C(Br)c1ccccc1 (configuration not stated),97.6%,77%,41.2,86.8%,97.9,93.8%,78.1,71.4%,56.2%,86.7%,92.9%,102%,26.3,16.6%,85.6%,104%,109%,97.2%,99.7%,106%
